Test results as given in PubChem BioAssay AID1159580 (chemical genetic matrix, 2015).
Among all 5,500 compounds or so, about 2,000 (36%) were called active. Inconclusive results (about 18%) are left out. No stated cut-off is given here; in the data, active means normalized growth mostly below about 0.91 (no sharp cut-off); inconclusive means no clear call, values can overlap the other calls; inactive means mostly above about 0.92. This is one part of the list.

Assay: chemical genetic growth profiling, strain panel (AID 1159580);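 further: tested at 20 µM; growth read once vehicle control cultures reached saturation at 30 °C; 1 = growth at the plate median or of vehicle wells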
Conditions: S. cerevisiae deletion strains, growth OD

Measured: normalized growth

Nc1ccc(N2C(=O)c3ccccc3C2=O)c(Cl)c1
inactive: locus YAL040C, strain CLN3, stronger effect = lower value 1.06 | locus YCL061C, strain MRC1 (second series), stronger effect = lower value 1.01 | locus YER002W, strain NOP16, stronger effect = lower value 0.974 | locus YGR078C, strain PAC10, stronger effect = lower value 0.98 | locus YJR075W, strain HOC1, stronger effect = lower value 1 | locus YNL153C, strain GIM3, stronger effect = lower value 0.995 | locus YNL175C, strain NOP13, stronger effect = lower value 0.958 | locus YNL197C, strain WHI3, stronger effect = lower value 0.935 | locus YNL224C, strain SQS1, stronger effect = lower value 0.94 | locus YNL322C, strain KRE1, stronger effect = lower value 0.986 | locus YOR083W, strain WHI5 (second series), stronger effect = lower value 1.02
